An excerpt weighted towards active compounds, which were near 7.4% of everything screened.
ELG1 genotoxic – qHTS screen for small molecules that induce genotoxicity in human embryonic kidney (HEK293T) cells expressing luciferase-tagged ELG1; HEK293T ELG1-luciferase reporter, luminescence, 16 h; Potency, µM (highest dose often 46 µM), for the others: at the top dose activity change, positive = activation, usual class: activators; actives 1.3% (n = 330,000); further: % of control where 0% means no effect; nearly all actives have a fitted effect of over 60% in size
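DMSO vehicle served as control against compound-treated ELG1-luciferase HEK293T cells; exposure lasted 16 hr at 37 °C and 5% CO2, followed by ONE-Glo luminescence detection after 30 min.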
Luc counter – Counterscreen for Luciferase (Kinase-Glo TM) Inhibition; Kinase-Glo luciferase, ATP luminescence, 8 min; actives 0.28% (n = 200,000); Potency, µM (top dose mostly 38.3 µM), inactives show at the highest dose activity change, negative = inhibition, most hits filed as inhibitors; further: on the % scale 0 is the no-effect control and ±100 the full control effect; nearly all actives have a fitted effect of over 60% in size
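Inhibition of Kinase-Glo luciferase light generation was assessed at 10 uM ATP in pH 7.2 imidazole buffer, with luminescence measured after eight minutes at ambient temperature.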
NPC1 prom act – qHTS Assay for NPC1 Promoter Activators; Huh7 NPC1 promoter luciferase reporter, 24 h; Potency, µM (titrated, usually from 9.22 µM), inactives show at the top dose activation, hits mostly activators; actives 2.4% (n = 320,000); further: % of control where 0% means no effect; nearly all actives have a fitted effect of over 60% in size
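Luminescence from an NPC1 promoter-driven luciferase reporter in stably transfected Huh7 cells was measured after 24 h compound treatment at 37 °C, followed by 10 min ambient incubation with luciferase detection reagent.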
Rab9 prom act – qHTS Assay for Rab9 Promoter Activators; Potency, µM (top dose mostly 9.22 µM), for the others: at the top dose activation, negative = inhibition, actives largely listed as activators; AID 485297, 2010; Huh7 Rab9 promoter-luciferase reporter, luminescence, 24 h; actives 2.8% (n = 320,000); further: % of control where 0% means no effect; nearly all actives have a fitted effect of over 60% in size
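Using Huh7 cells stably transfected with Rab9 promoter–luciferase, compounds were incubated 24 h at 37 °C, 5% CO2; luciferase luminescence was read 10 min after reagent addition.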
FLuc modulator – qHTS profiling assay for firefly luciferase inhibitor/activator using purifed enzyme and Km concentrations of substrates (counterscreen for miR-21 project). Potency, µM (top dose mostly 57.5 µM), for inactives: top-dose activity change, negative = inhibition, usual class: inhibitors. Luciferin 4-monooxygenase (Photinus pyralis), P08659. purified FLuc, Km substrates, luminescence inhibition. AID 588342, 2011. actives 6.9% (n = 360,000);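 further: plate controls were vehicle for no effect and reference inhibitor for full effect; nearly all actives have a fitted effect of over 55% in size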
Target sequence (P08659 whole entry, looked up): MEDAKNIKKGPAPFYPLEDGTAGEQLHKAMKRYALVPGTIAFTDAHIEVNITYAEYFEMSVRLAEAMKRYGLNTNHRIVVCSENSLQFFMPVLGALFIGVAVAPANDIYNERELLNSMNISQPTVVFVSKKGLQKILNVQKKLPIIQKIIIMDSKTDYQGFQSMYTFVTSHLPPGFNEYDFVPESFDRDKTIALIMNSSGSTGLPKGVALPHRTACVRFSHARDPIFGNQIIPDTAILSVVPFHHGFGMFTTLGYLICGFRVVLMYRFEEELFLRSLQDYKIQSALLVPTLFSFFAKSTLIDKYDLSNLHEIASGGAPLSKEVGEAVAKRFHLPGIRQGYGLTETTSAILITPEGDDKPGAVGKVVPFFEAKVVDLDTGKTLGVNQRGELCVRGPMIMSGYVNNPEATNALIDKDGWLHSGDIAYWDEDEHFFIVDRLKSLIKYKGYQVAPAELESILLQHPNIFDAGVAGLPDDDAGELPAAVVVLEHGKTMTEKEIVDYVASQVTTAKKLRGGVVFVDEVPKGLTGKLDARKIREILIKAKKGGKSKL
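Biochemical qHTS of compounds, final roughly 60 µM downward over six points, against 10 nM purified firefly luciferase using Km concentrations of substrates (10 uM D-luciferin, 10 uM ATP) in Tris acetate pH 7.5 buffer; luminescence output.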
SMN2 splice enh – qHTS Assay for Enhancers of SMN2 Splice Variant Expression. Potency, µM (highest dose often 46.1 µM), inactives show at the top dose activity change, positive = activation, actives largely listed as activators. HEK293 SMN2-luciferase splicing reporter, luminescence, 30-36 h. actives 2.8% (n = 210,000); further: % of control where 0% means no effect; nearly all actives have a fitted effect of over 55% in size
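HEK293 cells carry an SMN2 minigene-luciferase reporter in which exon 7 inclusion puts luciferase in frame. Cells were seeded at 2000 cells/well, attached for 10-12 hours, then exposed to compounds for 30-36 hours at 37C before ONE-Glo luminescence.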
* hit, by the source's call; ? = inconclusive; / = no result shown; [ ] = remark or other dose. The call rests on the fitted dose curve; in most records, active means well fitted curve in the direction sought with a large enough effect; inconclusive means small, poorly fitted or top-dose-only effect, or another doubt; inactive means no such curve, though single readings can be large; an effect the other way counts as inactive or inconclusive. Potency means the concentration at half of the fitted maximal effect.

SMILES | ELG1 genotoxic | Luc counter | NPC1 prom act | Rab9 prom act | FLuc modulator | SMN2 splice enh
O=C(Nc1ccccc1C(F)(F)F)c1ncoc1-c1ccco1 | / | / | / | / | -1.1% | /
COc1ccc2c(Sc3ccc(Cl)cc3)c(C(=O)N3CCCCC3)[nH]c2c1 | / | / | / | / | -9.4% | /
NC(=O)[C@@H]1CC2(CC(c3cccc(NC(=O)COc4ccc(Cl)cc4)c3)=NO2)CN1C(=O)COc1ccc(Cl)cc1 (stereo partly drawn) | -15.2% | / | -9.1% | -18.0% | 12µM* | /
COc1ccc(C(=O)NCc2ccc3c(c2)CCN3C(=O)c2ccncc2)cc1 | / | / | / | / | -17.8% | /
Cc1cccc(CCNC(=O)c2nc(-c3ccc(Cl)cc3)n3c2CCCCC3)c1 | / | / | / | / | -16.0% | /
Cc1ccc2nc(NC(=S)NC(=O)c3cccs3)sc2c1 | ? | -2.0% | 3.55µM* | 1.12µM* | 1.07µM* | ?
O=C(CSc1nnc(C2CCCCC2)o1)Nc1ccccc1Cl | ? | / | ? | 3.55µM* | ? | /
CC1(C)Oc2ccc(NC(=O)c3ccco3)cc2O1 | ? | -26.0% | 1µM* | 2.51µM* | 6.01µM* | 12.6µM*
CC(=O)Nc1ccc(S(=O)(=O)NC2C3(C)CCC(C3)C2(C)C)cc1 (stereo not drawn) | -3.2% | / | -6.3% | 0.6% | -2.5% | /
CN(C)S(=O)(=O)c1ccc2nc(NC(=O)c3cccnc3)sc2c1 | / | -0.8% | / | / | 3.79µM* | 14.1µM*
CC(=O)c1cccc(OCc2cc(C(=O)N3CCSCC3)no2)c1 | 9.2µM* | / | ? | 3.16µM* | 10.7µM* | /
COc1ccc(CNC(=O)CSc2ccsc2[N+](=O)[O-])cc1 | ? | 1.9% | ? | 2.24µM* | 16.9µM* | ?
COc1ccccc1NC(=O)c1cc2ccccc2o1 | ? | -2.1% | ? | ? | 6.75µM* | 22.4µM*
COc1ccc(Br)cc1[C@H]1[C@@H]2C=CCC[C@@]2(C)C(=O)N1Cc1ccccc1 | -11.7% | / | 0.0% | -13.4% | 1.1% | /
COC(=O)c1ccccc1O | / | / | / | / | / | 2.0%
CN(Cc1ccccc1)S(=O)(=O)c1nnc(NC(=O)c2cccc(Cl)c2)s1 | / | / | / | / | -17.8% | /
O=C(/C=C/c1ccc([N+](=O)[O-])cc1)NCCc1ccccc1 | 2.4% | -4.3% | -0.6% | -0.2% | 3.9% | 5.0%
Cc1cccc(NC(=O)NCc2ccc3[nH]c(C)cc3c2)c1 | ? | 1.9% | ? | ? | 19µM* | 17.2%
O=C(O)/C=C/C(=O)Nc1ccc(C2(c3ccc(NC(=O)/C=C/C(=O)O)cc3)c3ccccc3-c3ccccc32)cc1 | -1.5% | / | 1.2% | 1.1% | -12.8% | /
N#Cc1ccc(/C=N/NC(=O)c2cc(-c3cccs3)nc3ccccc23)cc1 | 1.6% | -1.0% | -15.9% | -5.8% | 6.75µM* | 6.8%
CCn1c(SCC(=O)Nc2ccc3c(c2)OCCO3)nnc1-c1cccnc1 | 2.1% | / | 3.1% | 16.0% | 23.9µM* | /
O=C(NC1CCCC1)c1cc2ccccc2o1 | ? | / | 28.2% | ? | ? | /
C=C1CCC2[C@](C)(CO[C@@H]3O[C@H](CO)[C@@H](O)[C@H](O)[C@H]3O)CCC[C@@]2(C)[C@@H]1CCC1=CCOC1=O (stereo partly drawn) | -5.6% | / | -2.4% | 2.1% | 0.5% | /
CCOc1ccc(/C=C/C2=Cc3c(sc(NC(=O)CSc4n[nH]c(N)n4)c3C#N)C(C)(C)C2)cc1 | -15.5% | -4.7% | 10.7% | 0.7% | 9.53µM* | 2.8%
Cc1cccc(CSc2nnc(-c3ccco3)o2)c1 | ? | -0.2% | 17.8% | 15.8% | ? | 26.0%
SMILES | ELG1 genotoxic | Luc counter | NPC1 prom act | Rab9 prom act | FLuc modulator | SMN2 splice enh
CSc1ccccc1C(=O)N1CCN(S(=O)(=O)c2sc(C(=O)O)c(C)c2C(=O)O)CC1 | 0.6% | / | -6.7% | 3.8% | / | /
CCOC(=O)C1CCN(C(=O)/C=C/c2ccccc2)CC1 | 13.8% | -1.6% | 1.41µM* | 1.12µM* | 23.9µM* | 11.2µM*
O=C(N/N=C/c1ccc(Cl)cc1)c1ccc2c(c1)OCO2 | ? | / | 7.8% | 25.8% | 3.38µM* | /
Cc1nc2ccccc2c2oc(C(=O)N3CCC(C)CC3)cc12 | 0.2% | / | 12.6% | 13.6% | ? | /
O=C(O)c1ccc(N=Nc2c(O)[nH]c3cc(Cl)ccc23)cc1 | 9.2µM* | / | 0.316µM* | 0.1µM* | 0.849µM* | /
COc1ccc2oc(-c3cccc(NC(=O)c4ccc(C#N)cc4F)c3)nc2c1 | / | / | / | / | -3.1% | -5.9%
COc1ccc(-n2nc(C(=O)NCC(=O)N3CCN(c4ccc(F)cc4)CC3)c3ccccc3c2=O)c(OC)c1 | 13.2% | / | 16.9% | 21.7% | 1.69µM* | /
CCn1c(=O)n(CC)c2cc(N3CCCC3)c(NC(=O)c3ccccc3F)cc21 | -12.6% | / | -9.0% | 0.0% | -0.2% | /
CC(C)(C)SCCNC(=O)/C=C/c1ccccc1 | ? | / | ? | ? | 19µM* | /
CC(C)C(=O)Nc1ccc(NC(=O)c2cc3ccccc3o2)cc1 | ? | -1.7% | 22.4% | 2.7%[1.84 µM] | ? | ?
CCn1cc(C(=O)OCc2ccccc2)c(=O)c2ccc(C)nc21 | -5.1% | 3.8% | -4.0% | -1.0% | 6.4% | 13.3%
COc1cccc(/C=N/NC(=S)Nc2cccnc2)c1 | 8.8% | 0.6% | 8.4% | 7.7% | 15.1µM* | -4.6%
Cc1c(C(=O)OCC(=O)N2CCC(C)CC2)oc2ccccc12 | ? | / | 9.3% | 20.7% | ? | /
CCN(C(=O)Cc1cccs1)c1nnc(-c2cc(OC)c(OC)c(OC)c2)s1 | ? | 0.8% | -2.3% | -0.9% | -0.1% | 25.1µM*
Cc1cc(C)c2c(N)c(C(=O)Nc3ncc(C)s3)sc2n1 | ? | ? | -10.3% | ? | 0.0953µM* | -55.5%
CC(C)C(OC(=O)c1cccc(S(=O)(=O)NCC(F)(F)F)c1)C(=O)NC(N)=O (stereo not drawn) | -7.0% | 3.1% | -1.5% | 7.7% | 2.2% | 2.2%
COc1ccccc1NC(=O)c1cc(-c2ccc(C)o2)nc2ccccc12 | -0.9% | / | -1.3% | 13.4% | 7.57µM* | /
c1ccc(CCNc2ncnc3c2cnn3-c2ccccc2)cc1 | ? | 1.9% | 3.16µM* | 1.58µM* | 6.75µM* | 11.2µM*
O=C(CCCN1C(=O)S/C(=C\C=C\c2ccccc2)C1=O)Nc1ccc(C(=O)O)cc1 | 22.1% | / | ? | ? | 21.3µM* | /
O=C(Nc1ccc2ccccc2c1)c1ccccc1F | 2.59µM* | / | 0.501µM* | 0.631µM* | 1.35µM* | /
Cc1ccc2nc(-c3cccc(NC(=O)c4ccco4)c3)[nH]c2c1 | 0.1% | ? | ? | ? | 1.35µM* | 12.6µM*
O=C(NCc1ccco1)/C(=C/c1ccc(C(F)(F)F)cc1)c1nc2ccccc2[nH]1 | ? | -5.5% | 10.0% | 14.7% | 12µM* | 24.5%

Screening data as filed in PubChem.
